Source: PubChem BioAssay (NCI)
This is part of a sample that, as a whole, favours compounds with a hit. Of some 79,000 tested, about 15% had one in any assay. No stated cut-off is given here; in the data, active means growth inhibition above about 70%; inactive means the rest.

How the values were obtained:
[1] = NCI Yeast Anticancer Drug Screen. Data for the rad50 strain (AID 155);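 further: 0% = growth of vehicle-only cultures of the same strain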; settings: S. cerevisiae rad50 strain growth inhibition, stronger effect = higher value; at 50.0 µM unless noted
In short: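 Relative growth inhibition (compound vs vehicle) was measured in yeast with a defined repair-gene alteration.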

[2] = NCI Yeast Anticancer Drug Screen. Data for the mec2-1 strain (AID 157); settings: S. cerevisiae mec2-1 strain, stronger effect = higher value; at 50.0 µM unless noted
In short: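 Yeast mec2-1 mutant treated with compound. Readout: growth inhibition vs vehicle controls.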

[3] = NCI Yeast Anticancer Drug Screen. Data for the sgs1 mgt1 strain (AID 161);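 further: 0% = growth of cultures given vehicle only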; settings: S. cerevisiae sgs1 mgt1 strain, stronger effect = higher value; at 50.0 µM unless noted
In short: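 Test agents were incubated with a DNA-repair-mutant yeast strain. Growth was then read and compared against vehicle-treated controls.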

[4] = NCI Yeast Anticancer Drug Screen. Data for the cln2 rad14 strain (AID 165);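 further: 0% = growth equal to vehicle treated cultures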; settings: S. cerevisiae cln2 rad14 strain, stronger effect = higher value; at 50.0 µM unless noted
In short: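 cln2 rad14 yeast strain; compound exposure; growth inhibition read vs vehicle controls.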

[5] = NCI Yeast Anticancer Drug Screen. Data for the bub3 strain (AID 167); settings: S. cerevisiae bub3 mutant strain, stronger effect = higher value; at 50.0 µM unless noted
In short: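 Screening used yeast with an engineered genetic alteration affecting cell cycle control. Compound-exposed cultures were compared with vehicle cultures, and reduced growth was taken as inhibition.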

[6] = NCI Yeast Anticancer Drug Screen. Data for the mlh1 rad18 strain (AID 175); settings: S. cerevisiae mlh1 rad18 strain growth inhibition, stronger effect = higher value; at 50.0 µM unless noted
In short: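 Yeast w/ defined DNA-repair lesions; compound exposure; growth vs vehicle controls → % inhibition.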

Measured: growth inhibition

CC(C)(C)NNC(=O)CCn1[nH]c(=O)c(Cl)c(Cl)c1=O
inactive: [1] -0.8% | [2] -5.25% | [3] -18.9% | [4] -2.25% | [5] -16% | [6] -12.3%

CCc1n[nH]c(=O)n1-n1c(C)ccc1C
inactive: [1] -15.8% | [2] -25.9% | [3] -5.2% | [4] 3.15% | [5] -33% | [6] -15.2%

CC(=O)OC1CCC2(C)C(CCC3C2C(=O)C(OC(C)=O)C2(C)C3CC3OC4(CCC(C)CO4)C(C)C32)C1 (stereo not given)
inactive: [1] -10.5% | [2] -19.9% | [3] -11.2% | [4] 3.6% | [5] -23.9% | [6] -6.9%

CCOC(=O)[C@H]1Nc2c(cccc2[N+](=O)[O-])C2c3ccccc3CC21 (stereo not given in full)
inactive: [1] 48.5% | [2] 1.55% | [3] 8.6% | [4] 25.3% | [5] 9.5% | [6] 13.6%

CC1CCC2C(=O)OC(=O)C2C1 (stereo not given)
inactive: [1] 6.2% | [2] -10.2% | [3] 11.6% | [4] 23.6% | [5] 18.4% | [6] 4.7%
